Screening data deposited in PubChem by National Center for Advancing Translational Sciences (NCATS).
D2 ag-1 = HTS Assay for Allosteric Agonists of the Human D2 Dopamine Receptor: Primary Screen for Agonists; D(2) dopamine receptor (Homo sapiens), P14416; HEK293 T-REx D2 cells, calcium flux agonist mode; activation, % at 2 µM; 340,000 compounds, 0.53% hits;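 active = activation over 3 SD above normal in the single-dose calcium agonist read, cut at about 30% in these data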
Target sequence (P14416 whole entry, looked up): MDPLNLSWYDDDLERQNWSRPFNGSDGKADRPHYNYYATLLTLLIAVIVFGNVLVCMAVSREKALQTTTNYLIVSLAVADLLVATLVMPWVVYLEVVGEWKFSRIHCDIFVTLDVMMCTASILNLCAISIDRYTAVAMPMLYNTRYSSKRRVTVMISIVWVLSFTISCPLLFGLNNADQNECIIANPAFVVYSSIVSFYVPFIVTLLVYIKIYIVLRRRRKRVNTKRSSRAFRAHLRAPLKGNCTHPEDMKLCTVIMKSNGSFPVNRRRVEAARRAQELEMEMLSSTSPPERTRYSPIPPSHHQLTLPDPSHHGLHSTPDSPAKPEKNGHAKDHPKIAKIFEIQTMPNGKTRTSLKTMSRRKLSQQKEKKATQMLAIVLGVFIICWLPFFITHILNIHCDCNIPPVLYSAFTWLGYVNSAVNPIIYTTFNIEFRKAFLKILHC
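Agonism is scored from calcium flux in a force-coupled, inducible HEK293 cell line expressing D2, read kinetically for 180 s after compound addition against dopamine controls.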
D2 PAM-1 = Beta-Arrestin HTS for Positive Allosteric Modulators of the Human D2 Dopamine Receptor: Potentiators. DiscoveRx D2 beta-arrestin cells, luminescence, 90 min; 100% = 57 uM dopamine signal. potentiation, % (no concentration beside the values). 360,000 compounds, 0.23% hits. AID 624464, 2012; in the data active = potentiation above about 50%; inconclusive = mostly about 30% to 49%
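PathHunter beta-arrestin assay in DiscoveRx D2 cells. Compounds were added with an EC20 of dopamine (50 nM final) for 90 min at 37 deg C. Luminescence was read 1 h after detection reagent, with 57 uM dopamine as the EC100 control.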
D2 antagonist = HTS Assay for Allosteric Antagonists of the Human D2 Dopamine Receptor: Primary Screen for Antagonists | D(2) dopamine receptor (Homo sapiens), P14416 | HEK293 TREx D2 cells, calcium flux, dopamine EC80 | inhibition, % at 10 µM | 340,000 compounds, 2% hits | AID 485344, 2010; in the data active = inhibition above about 30%; inactive = below that, where a call was filed
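Tetracycline-induced HEK293 T-REx cells expressing D2 force-coupled to calcium signalling were dye-loaded, exposed to compound for 180 s, then challenged with an EC80 of dopamine; calcium flux was followed kinetically for a further 180 s.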
D2 PAM-2 = HTS Assay for Positive Allosteric Modulators of the Human D2 Dopamine Receptor: Primary Screen for Potentiators. HEK293 T-REx D2, calcium flux, EC20 dopamine potentiation. 340,000 compounds, 0.34% hits. D(2) dopamine receptor (Homo sapiens), P14416. potentiation, % at 10 µM;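 active = potentiation over 3 SD above the plate norm, cut at about 30% in these data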
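Tetracycline-induced Hek293 Trex D2 cells, force-coupled to calcium, loaded with no-wash calcium dye. Compound added with 180 s kinetic read for agonism, then EC20 dopamine and a further 180 s read for potentiation.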
D2 ag-2 = Beta-Arrestin HTS for Positive Allosteric Modulators of the Human D2 Dopamine Receptor: Agonists. D(2) dopamine receptor (Homo sapiens), P14416. DiscoveRx PathHunter D2 beta-arrestin, luminescence, 90 min; 100% = 57 uM dopamine signal. activation, % (concentration not given with the values). 360,000 compounds, 0.084% hits; in the data active = activation above about 40%; inconclusive = between about 15% and that limit
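DiscoveRx PathHunter D2 beta-arrestin cells (2,100/well) attached overnight, then compound-stimulated 90 min at 37 C in HBSS/10 mM HEPES/0.1% Tween-20 buffer; beta-galactosidase complementation read by luminescence after 1 h at ambient temperature. Dopamine 57 uM final (EC100) as control.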
Large screens that a line does not name were inactive. The list is not random: actives were taken first. Their share in the collection is about 2.4%.

COc1ccc(NC(=O)c2cn(-c3ccccc3)nc2-c2cc3ccccc3o2)cc1	none
NC(c1cccc(F)c1)c1nc(-c2ccc(Cl)cc2)cs1 (stereo not drawn)	none (no result: D2 ag-1, D2 antagonist, D2 PAM-2)
COc1ccc(/C=C2\SC(N3CCc4ccccc4C3)=NC2=O)cc1OC	D2 antagonist 53.1
O=C(COC(=O)c1ccc(F)cc1F)NC1CC1	D2 antagonist 30.9
COc1ccc(CCNC(=O)Nc2ccc3c(c2)c(=O)n(C)n3CC=C(C)C)cc1OC	none (no result: D2 ag-1, D2 antagonist, D2 PAM-2)
Cc1ccc(CNc2nc3ccccc3n3nnnc23)cc1	D2 PAM-1 52.0
c1ccc(N2CCN(c3nc4ccccc4n4nnnc34)CC2)cc1	none
Cc1nn2c(=O)cc(COC(=O)c3ccc(NC(=O)CCc4ccccc4)cc3)nc2s1	none (no result: D2 ag-1, D2 PAM-1, D2 antagonist, D2 ag-2)
O=C(CN1CCc2ccccc2C1)Nc1ccccc1Cl	D2 ag-1 31, D2 antagonist 61
Cc1ccc(OCc2cc(=O)n3cc(C)sc3n2)c(C)c1	none (no result: D2 PAM-1, D2 antagonist, D2 ag-2)
COc1ccc(C(=O)N/C(=C\c2ccc([N+](=O)[O-])cc2)C(=O)NC(CCSC)C(=O)O)cc1 (stereo not drawn)	D2 antagonist 35
COC(=O)c1c(-c2cccs2)csc1NC(=O)c1cc(OC)c(OC)c(OC)c1	none (no result: D2 PAM-1, D2 antagonist, D2 ag-2)
COc1ccc(CCNC(=O)CC(C)(C)CC2=NS(=O)(=O)c3ccccc3N2)cc1OC	none
COc1ccc2ccccc2c1/C=N/NC(=O)c1nnn(-c2nonc2N)c1CN(C)C	none
COc1ccc(C(C)(C)C)cc1NC(=O)c1c(C)noc1C	none
Cc1ccc(/C=C/C(=O)c2cc(Br)ccc2OC(=O)c2ccco2)cc1	D2 antagonist 35
CCN(C(=O)c1ccc(N2CC3CC(C2)c2cccc(=O)n2C3)c(NC(=O)c2ccncc2)c1)c1cccc(C)c1 (stereo not drawn)	none
OCCC1CN(C2CSCCSC2)CCN1Cc1ccccc1 (stereo not drawn)	none
CCCN(C(=O)Cn1c(=O)oc2cc(Cl)ccc21)c1ccc(C(C)C)cc1	none (no result: D2 ag-1, D2 PAM-1, D2 antagonist, D2 ag-2)
Nc1c(Cl)ncnc1NCc1ccccc1	D2 antagonist 56 (no result: D2 ag-1, D2 PAM-2)
Cc1c(NS(=O)(=O)c2ccc(NCCN3CCOCC3)c([N+](=O)[O-])c2)c(=O)n(-c2ccccc2)n1C	D2 PAM-2 31
O=C1c2ccc([N+](=O)[O-])cc2S(=O)(=O)N1Cc1ccccc1	D2 PAM-1 72, D2 ag-2 inconclusive
CS(=O)(=O)N(Cc1ccccc1)c1ccc(C(=O)NCC2CCCO2)cc1 (stereo not drawn)	D2 antagonist 32.8
CC(Sc1nccn1C)C(=O)Nc1ccc(Cl)cn1 (stereo not drawn)	D2 antagonist 48.9
O=C(COc1coc(CN2CCN(c3ccccc3F)CC2)cc1=O)Nc1ccccc1	none (no result: D2 ag-1, D2 antagonist, D2 PAM-2)
Cc1ccc(S(=O)(=O)Nc2cccc(C(=O)NCCN3CCOCC3)c2)cc1F	none
O=C(c1cccc([N+](=O)[O-])c1)N1CCN(C/C=C/c2ccccc2)CC1	none
O=C(c1nc2ncccn2n1)N1CCN(c2ccc(F)cc2)CC1	D2 PAM-2 30.6
COc1cccc(OC)c1OCCCN1CCC(Cc2ccccc2)CC1	D2 antagonist 88.8
COc1ccc(C2Nc3ccccc3C(=O)N2Cc2ccccc2)cc1CN1CCOCC1 (stereo not drawn)	none
CN1CCCN(C(c2ccccc2)c2ccc(Cl)cc2)CC1 (stereo not drawn)	D2 antagonist 82
CC(C)(C)C(=O)NC(=S)NNC(=O)c1ccc(Cl)cc1Cl	D2 ag-1 116, D2 antagonist 91
O=C(Nc1ccn(CCCNCC2CCCCC2)c(=O)n1)OCc1ccccc1	none (no result: D2 ag-1, D2 PAM-1, D2 antagonist, D2 PAM-2)
CCOc1cc(-c2c(C)c(C)nc(N)c2C#N)ccc1O	D2 ag-2 inconclusive
O=C1C2C3C=CC(C4CC34)C2C(=O)N1/N=C/c1cccs1 (stereo not drawn)	D2 PAM-1 61
COc1ccc(C(O)c2nc(-c3ccccc3OC)cs2)cc1 (stereo not drawn)	none (no result: D2 ag-1, D2 antagonist, D2 PAM-2)
Cc1nn(-c2ccccc2)c(C)c1C(=O)OCC(=O)N(C)c1c(N)n(Cc2ccccc2)c(=O)[nH]c1=O	none
Cc1ccccc1N=Cc1cc2c(cc1O)OC(N)=C(C#N)C2c1ccccc1 (stereo not drawn)	D2 antagonist 33.1
O=C(COC(=O)c1cc([N+](=O)[O-])ccc1N1CCOCC1)c1ccc(OC(F)F)cc1OC(F)F	D2 antagonist 44, D2 ag-2 inconclusive
C/C(=N\NC=O)c1ccncc1	D2 PAM-2 30
Cc1cccc(OCC(=O)OC(C)C(=O)Nc2ccc(Cl)cn2)c1 (stereo not drawn)	none
COc1cc(C(=O)OCc2ccccc2C#N)ccc1OCC(=O)N1CCOCC1	none
Cc1ccccc1C(=O)c1cccn1CC(=O)NC1CCCC(C)C1C (stereo not drawn)	none
CCOC(=O)c1c(-c2ccccc2)oc2ccc(NS(=O)(=O)c3ccc(C)cc3)cc12	none (no result: D2 ag-1, D2 PAM-1, D2 antagonist, D2 ag-2)
CC(C)Oc1ccc(C(=O)Nc2nc3ccccc3[nH]2)cc1	D2 PAM-2 105
Cc1c(NC(=O)COc2ccc3ccccc3c2)c(=O)n(-c2ccccc2)n1C	D2 PAM-2 35
COc1cccc(CN2CC(C(=O)NCc3cccc(Cl)c3)CCC2=O)c1 (stereo not drawn)	none
COc1ccc2c(C)cc(SCc3c(C)noc3C)nc2c1	D2 antagonist 31
CCOc1ccc(C(=O)N2CCN(Cc3cc(=O)n4nc(-c5ccccc5Cl)sc4n3)CC2)cc1	none (no result: D2 PAM-1, D2 antagonist, D2 ag-2)
CC(=O)Nc1ccc(/C=C2\Sc3ccccc3C2=O)cc1	D2 PAM-1 56, D2 ag-2 inconclusive
Cc1ccc(S(=O)(=O)N2CCC3(CC2)OCCN3S(=O)(=O)c2cccs2)cc1	none (no result: D2 ag-1, D2 antagonist, D2 PAM-2)
CCOC(=O)c1c(C)[nH]c(C)c1S(=O)(=O)Nc1ccc(CN2CCCCC2)cc1	none
CC1CN(c2c3c(nc4ncnn24)CCCC3)CC(C)O1 (stereo not drawn)	D2 PAM-2 32
CC(C)NC(=O)C1CCC(Cn2c(=O)c3sccc3n(CC(=O)N3CCCC3)c2=O)CC1 (stereo not drawn)	none (no result: D2 PAM-1, D2 antagonist, D2 ag-2)
